# From PubChem BioAssay
# Active and inactive are the calls of the source.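 The calls were made as follows, unless noted: active = inhibition of the reporter signal at or above 50%; inactive = inhibition below 50%.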
# What was measured:
# [1] = inhibitors of TNFa-induced NFkB p65 translocation, primary screen, imaging, HUVEC, MLSMR starter and 10KST1 sets (AID 438;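 active = inhibition above 20% together with a positive visual image hit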;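 also: compound added about 3h40 before a 20 min TNFalpha stimulation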;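 as to inhibition: signal is the nuclear over cytoplasmic p65 intensity ratio per well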); conditions: HUVEC TNFa-induced p65 nuclear translocation; cell count: measured here: nuclei count (cytotoxicity indicator), at 2.08 µM; inhibition: at 2 µM, stronger effect = higher value, 0% TNFa-plus-vehicle, 100% no-TNFa wells
# [2] = inhibitors of mutant huntingtin aggregation, primary screen, imaging, exon1htt(103Q)mCFP cells, high-content imaging (AID 483;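 active = visual image review flags a hit and inhibition of aggregation exceeds 20%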;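 also: compound exposure lasted 3 days before fixation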;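 as to nuclei count: percent of the per-plate median nuclei count of sample wells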); conditions: exon1htt(103Q)mCFP cell line, aggregate imaging, at 2 µM; inhibition of aggregation: stronger effect = higher value; nuclei count: measured here: cell count, toxicity
# [3] = inhibitors of E-selectin induction by TNFa, primary screen, imaging, HUVEC, immunofluorescence, MLSMR starter and 10KST1 sets (AID 487;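 active = visually confirmed hit in the image check and inhibition above 20%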;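 as to inhibition: signal is fraction of cell area covered by stained E-selectin grains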;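 as to nuclei count: 100% = median nuclei count of all wells on the same plate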); conditions: HUVEC TNFalpha-induced E-selectin immunofluorescence imaging, at 2 µM; inhibition: stronger effect = higher value; nuclei count: measured here: cell number, toxicity
# [4] = target: Voltage-gated potassium channel subunit beta-2 (Rattus norvegicus) (UniProt P62483); assay: KvBeta enzyme negative modulators, primary screen, biochemical, NADPH fluorescence (AID 622;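 active = fluorescence slope higher than the sample average by over 3 SD, cut at about -0.22 in these data, passing the limit was not always enough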;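 also: slope of raw intensity against log time taken from 70 to 1610 s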); conditions: recombinant KvBeta, 4-cyanobenzaldehyde reduction, at 10 µM, stronger effect = higher value
# [5] = target: Voltage-gated potassium channel subunit beta-2 (Rattus norvegicus) (UniProt P62483); assay: KvBeta positive modulators, primary screen, biochemical, NADPH fluorescence (AID 623;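 active = NADPH fluorescence slope more negative than the mean of all samples by about 3 SD, 99.7% confidence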;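 also: fluorescence intensity change per second fitted from 20 to 320 s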); conditions: Recombinant KvBeta, NADPH fluorescence decrease slope, 10 min; at 10 µM; stronger effect = lower value
# [6] = target: Alpha-2C adrenergic receptor (Homo sapiens) (UniProt P18825); assay: modulators of alpha2C/GIRK thallium flux, primary screen, cell-based, HEK293 alpha2C/GIRK1/2 (AID 624;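 active = fluorescence slope after compound addition differing from the mean of all screened samples at 99.7% confidence, in either direction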;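 also: slope of fluorescence ratio to pre-addition baseline per second over 15 to 24 s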); conditions: thallium flux BTC fluorescence, at 10 µM, actives lie on both sides
# [7] = inhibitors of Sendai virus-induced IRF3 signaling, primary screen, TLR/RLR signaling modifier project, cell-based, Sendai virus stimulus, luciferase, 10K MLSCN set (AID 602276;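 active = inhibition at or above 50% at 10 µM; inactive = inhibition below 50%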;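 also: firefly luciferase from ISG56 promoter only with Renilla not read in this screen; 0% = Sendai virus plus DMSO and 100% = medium plus DMSO without virus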); conditions: HEK293 RL24 IRF3 luciferase reporter, at 10 µM, stronger effect = higher value
# [8] = inhibitors of poly I:C-induced TLR3 signaling, primary screen, cell-based, poly I:C stimulus, luciferase, 10K MLSCN set (AID 602277); conditions: HEK293-TLR3 RL24 IRF3 luciferase reporter, at 10 µM, stronger effect = higher value
# Sequence of Alpha-2C adrenergic receptor (Homo sapiens) (P18825 whole entry, looked up): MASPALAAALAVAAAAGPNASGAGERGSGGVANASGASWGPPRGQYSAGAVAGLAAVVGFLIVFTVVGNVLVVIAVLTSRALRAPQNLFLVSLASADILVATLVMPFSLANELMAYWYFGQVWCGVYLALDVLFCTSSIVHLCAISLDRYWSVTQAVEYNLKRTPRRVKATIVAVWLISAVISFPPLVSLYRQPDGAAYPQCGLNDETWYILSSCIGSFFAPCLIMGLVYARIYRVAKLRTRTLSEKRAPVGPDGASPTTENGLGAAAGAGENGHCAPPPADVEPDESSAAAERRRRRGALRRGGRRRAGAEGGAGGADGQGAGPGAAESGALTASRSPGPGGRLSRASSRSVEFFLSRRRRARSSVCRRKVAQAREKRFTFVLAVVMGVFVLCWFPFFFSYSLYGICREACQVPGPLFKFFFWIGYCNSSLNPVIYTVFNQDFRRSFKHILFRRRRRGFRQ
# Sequence of Voltage-gated potassium channel subunit beta-2 (Rattus norvegicus) (P62483 whole entry, looked up): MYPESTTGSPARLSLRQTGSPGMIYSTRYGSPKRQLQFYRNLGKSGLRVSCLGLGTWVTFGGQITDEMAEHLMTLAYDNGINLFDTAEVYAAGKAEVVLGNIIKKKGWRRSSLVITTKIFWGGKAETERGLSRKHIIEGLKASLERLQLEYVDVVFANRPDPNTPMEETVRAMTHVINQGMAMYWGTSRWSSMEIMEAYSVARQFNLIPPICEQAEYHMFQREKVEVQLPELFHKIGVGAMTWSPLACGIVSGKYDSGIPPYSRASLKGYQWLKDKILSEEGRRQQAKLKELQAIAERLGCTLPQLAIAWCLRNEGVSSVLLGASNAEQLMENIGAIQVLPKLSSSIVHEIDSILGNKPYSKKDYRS
Compound,cell count [1],inhibition [1],inhibition of aggregation [2],nuclei count [2],inhibition [3],nuclei count [3],fluorescence slope [4],NADPH fluorescence slope [5],slope [6],inhibition [7],inhibition [8]
O=C(NC1CCCCC1)c1cc2nc(-c3ccco3)cc(C(F)(F)F)n2n1,455,-5.7% (inactive),12.4% (inactive),92.7%,-46% (inactive),156%,-0.218 (inactive),-5.6e-05 (inactive),0.00549 (inactive),10.5% (inactive),10.6% (inactive)
CCOc1cccc(C(=O)N(Cc2ccc(F)cc2)C2CCS(=O)(=O)C2)c1 (stereo not drawn),461,9.3% (inactive),-23.1% (inactive),92.3%,-116% (inactive),219%,-0.415 (inactive),-3.8e-05 (inactive),0.0041 (inactive),14.6% (inactive),40.1% (inactive)
COCCCn1c(SCC(=O)Nc2cccc(C)n2)nnc1-c1ccco1,601,-10.2% (inactive),21.7% (inactive),85.3%,73.4% (inactive),64.2%,-0.612 (inactive),-2.9e-05 (inactive),0.00331 (inactive),18.6% (inactive),16.6% (inactive)
CC1CCN(C(=O)CN2C(=O)C(C)(C)Oc3ccc(C(=O)NC4CCCC4)cc32)CC1,458,0.3% (inactive),-4.6% (inactive),84.4%,-83.6% (inactive),117%,-0.503 (inactive),-1.2e-05 (inactive),0.00666 (inactive),-6.8% (inactive),14.6% (inactive)
O=C(Nc1ccccc1)N1CCC(c2ccccc2)C1 (stereo not drawn),331,23.5% (inactive),3% (inactive),101%,13.1% (inactive),103%,-0.481 (inactive),-9.5e-06 (inactive),0.00694 (inactive),-49.3% (inactive),-82.3% (inactive)
COc1ccccc1NC(=O)C1=C(C)Nc2nc(CCCO)nn2C1c1cccnc1 (stereo not drawn),318,1.6% (inactive),10.7% (inactive),102%,-30.7% (inactive),114%,-0.631 (inactive),-3.9e-05 (inactive),0.00626 (inactive),6.83% (inactive),5.25% (inactive)
CC(C)c1nnc(NC(=O)C2CCCCC2)s1,571,-5.2% (inactive),22.8% (inactive),40.4%,20.2% (inactive),76.2%,-0.421 (inactive),-6.4e-05 (inactive),0.00517 (inactive),-16.4% (inactive),-54.8% (inactive)
CC1CCCN(S(=O)(=O)c2coc(C(N)=O)c2)C1 (stereo not drawn),697,-0.6% (inactive),-15.4% (inactive),111%,1.5% (inactive),95.6%,-0.6 (inactive),-2.8e-05 (inactive),0.00651 (inactive),1.83% (inactive),25.1% (inactive)
CC1=C(C(=O)Nc2ccccc2C)C2(CCCC2)C(C(N)=O)C(=O)N1 (stereo not drawn),683,0% (inactive),-25.1% (inactive),99%,-126% (inactive),106%,-0.483 (inactive),-4.6e-05 (inactive),0.0058 (inactive),13.6% (inactive),17.8% (inactive)
Cc1nc2sc(C(c3cccs3)N3CC(C)CC(C)C3)c(O)n2n1 (stereo not drawn),614,3.9% (inactive),27.2% (inactive),118%,-12.3% (inactive),109%,-0.545 (inactive),4.4e-06 (inactive),0.00614 (inactive),11.2% (inactive),21.5% (inactive)
COC(=O)c1ccccc1NC(=O)Cn1ccnc1,310,-5.7% (inactive),3.6% (inactive),78.1%,-12% (inactive),86.6%,-0.591 (inactive),-6.8e-05 (inactive),0.00553 (inactive),5.19% (inactive),23.4% (inactive)
O=C(Nc1ccccn1)N1CCOCC1,319,9.3% (inactive),10.6% (inactive),95.2%,-70.8% (inactive),114%,-0.303 (inactive),-5e-05 (inactive),0.00596 (inactive),1.79% (inactive),0.112% (inactive)
COc1ccc(OC)c(S(=O)(=O)Nc2ccccc2SC)c1,623,-5% (inactive),20% (inactive),96.7%,20.9% (inactive),85.2%,-0.486 (inactive),-3.4e-05 (inactive),0.00443 (inactive),21% (inactive),24% (inactive)
O=C(Nc1ccc2c(c1)nc1n2CCN(Cc2ccccc2)C1)c1cccs1,420,-13.3% (inactive),6.4% (inactive),89.3%,11.1% (inactive),73.9%,-0.461 (inactive),-0.000271 (inactive),0.00505 (inactive),-17.8% (inactive),-84.2% (inactive)
O=C(NCCCN1CCCC1=O)c1ccc2c(=O)n(Cc3ccco3)c(=S)[nH]c2c1,653,-16.6% (inactive),-35.1% (inactive),74%,-69.5% (inactive),101%,-0.572 (inactive),2.7e-05 (inactive),0.00624 (inactive),0.725% (inactive),-15.6% (inactive)
CC1C=CC(C)C(C(=O)O)C1C(=O)O (stereo not drawn),543,-4.4% (inactive),13% (inactive),46.5%,-15.8% (inactive),96%,-0.476 (inactive),-5.7e-05 (inactive),0.00278 (inactive),7.99% (inactive),41.3% (inactive)
O=C(NCC1CCCO1)c1ccccc1-c1nc(-c2ccc(Cl)cc2)no1 (stereo not drawn),821,-0.7% (inactive),1.8% (inactive),101%,-141% (inactive),122%,-0.483 (inactive),3.6e-05 (inactive),0.0055 (inactive),-17.2% (inactive),-4.71% (inactive)
COc1ccccc1CNS(=O)(=O)c1ccc(NC(C)=O)cc1,601,8.1% (inactive),-1.3% (inactive),110%,-57.3% (inactive),109%,-0.411 (inactive),-4.2e-05 (inactive),0.00719 (inactive),6.03% (inactive),6.94% (inactive)
Cc1cc(C)nc(SCc2csc(N)n2)n1,338,-3.6% (inactive),-3.1% (inactive),81.8%,-56.8% (inactive),100%,-0.347 (inactive),-4.2e-05 (inactive),0.00565 (inactive),-0.264% (inactive),-2.76% (inactive)
O=C(Nc1ncc(Br)s1)C1CCCN1S(=O)(=O)c1cccc2cccnc12 (stereo not drawn),674,0.6% (inactive),39.7% (inactive),88.6%,-12.1% (inactive),105%,-0.583 (inactive),-2.2e-05 (inactive),0.00689 (inactive),4.87% (inactive),36.5% (inactive)
c1ccc(-c2ccccc2OCCn2cncn2)cc1,780,-12.5% (inactive),22.9% (inactive),112%,-63.6% (inactive),111%,-0.485 (inactive),-3e-05 (inactive),0.00513 (inactive),2.95% (inactive),26% (inactive)
COC(=O)c1cc(=O)nc2sc(-c3cccs3)nn12,349,5.5% (inactive),4.7% (inactive),100%,-73.7% (inactive),105%,-0.463 (inactive),-2.2e-05 (inactive),0.006 (inactive),12.6% (inactive),29.9% (inactive)
O=C(COC(=O)C12CC3CC(CC(C3)C1)C2)NCc1ccco1,661,3.4% (inactive),-6.5% (inactive),109%,-28.3% (inactive),113%,-0.561 (inactive),7.7e-06 (inactive),0.00593 (inactive),11.1% (inactive),31.8% (inactive)
O=C(COc1ccccc1)N1CCN(C(=O)c2cccc(F)c2)CC1,725,1% (inactive),-0.2% (inactive),111%,7.6% (inactive),97.2%,-0.447 (inactive),-3.8e-05 (inactive),0.00634 (inactive),8.19% (inactive),29.6% (inactive)
CC(C)(C)NC(=O)CSc1nnc(-c2ccccn2)n1-c1ccccc1,588,-10.6% (inactive),-12.9% (inactive),86.7%,-36.6% (inactive),122%,-0.587 (inactive),-2e-05 (inactive),0.00702 (inactive),-7.01% (inactive),26.8% (inactive)
CC(=O)N(C)C1(c2nnnn2CCOC(=O)Nc2cccc3ccccc23)CCCC1,600,-8.2% (inactive),31.6% (inactive),98.9%,-99.1% (inactive),105%,-0.61 (inactive),-5.7e-05 (inactive),0.00458 (inactive),13% (inactive),21.8% (inactive)
Cc1ccc(C(=O)NCc2ccc3c(c2)OCO3)cc1S(=O)(=O)N1CCCCC1,437,4.7% (inactive),-2.6% (inactive),99.9%,-39.8% (inactive),113%,-0.451 (inactive),4.6e-05 (inactive),0.00487 (inactive),-2.9% (inactive),-10.9% (inactive)
CCOC(=O)c1[nH]c2ccccc2c1NC(=O)C(C)(C)C,692,-10.7% (inactive),-8.7% (inactive),117%,-30.2% (inactive),105%,-0.586 (inactive),-4.7e-05 (inactive),0.00597 (inactive),13.4% (inactive),45.1% (inactive)
